Legend:
Format in all cases: functional
[1] = biological target: Solute carrier family 2, facilitated glucose transporter member 1 (Homo sapiens) (UniProt P11166); experiment: ST_JUDE_LEISH: Cytotoxicity at 2uM final concentration against transgenic Leishmania Mexicana promastigotes LmGLUT1 that are glucose transport deficient and complemented with the human glucose transporter GLUT1. Activity is measured by DNA content using SYBR green in vitro
[2] = biological target: Hexose transporter 1 (Plasmodium falciparum) (UniProt O97467); experiment: ST_JUDE_LEISH: Cytotoxicity at 2uM final concentration against transgenic Leishmania Mexicana promastigotes LmPfHT that are glucose transport deficient and complemented with the Plasmodium falciparum hexose transporter. Activity is measured by DNA content using SYBR green in vitro
[3] = biological target: Glucose transporter (Leishmania mexicana) (UniProt O61059); experiment: ST_JUDE_LEISH: Cytotoxicity at 2uM final concentration against transgenic Leishmania Mexicana promastigotes LmGT2 that are glucose transport deficient and complemented with the L. Mexicana glucose transporter 2. Activity is measured by DNA content using SYBR green in vitro

Solute carrier family 2, facilitated glucose transporter member 1 (Homo sapiens), sequence (P11166 whole entry): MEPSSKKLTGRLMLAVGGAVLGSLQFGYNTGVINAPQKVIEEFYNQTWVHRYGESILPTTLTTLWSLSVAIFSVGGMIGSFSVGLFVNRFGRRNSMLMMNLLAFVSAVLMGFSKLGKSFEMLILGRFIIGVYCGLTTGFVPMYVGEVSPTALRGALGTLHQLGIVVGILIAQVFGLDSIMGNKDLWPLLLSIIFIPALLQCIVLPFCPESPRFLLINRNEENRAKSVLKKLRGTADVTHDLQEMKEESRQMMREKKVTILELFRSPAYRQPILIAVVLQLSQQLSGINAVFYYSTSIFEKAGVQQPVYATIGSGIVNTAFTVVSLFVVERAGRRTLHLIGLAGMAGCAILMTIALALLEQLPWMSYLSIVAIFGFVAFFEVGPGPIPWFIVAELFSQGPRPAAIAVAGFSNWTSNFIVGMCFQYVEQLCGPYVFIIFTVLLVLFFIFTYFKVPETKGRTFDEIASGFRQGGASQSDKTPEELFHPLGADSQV

Row | SMILES | inhibition [1] | inhibition [2] | inhibition [3]
1 | N=C(N)NN=Cc1c2ccccc2c(Cl)c2cc(Cl)ccc12 | 62.5% | 26.4% | 29.3%
2 | COc1ccc2ccccc2c1CCCCN1CCN(CC(c2ccc(F)cc2)N2CCC2)CC1 (centres undefined) | 4.25% | 3.64% | 3.18%
3 | Cc1cc(N)c2cc(NC(=O)CCC(=O)Nc3ccc4nc(C)cc(N)c4c3)ccc2n1 | 5.9% | 6.01% | 8.34%
4 | N=C(N)NC(=O)Nc1ccc(Cl)c([N+](=O)[O-])c1 | 0.49% | 0.63% | 0.37%
5 | Cc1cc(=O)c(-c2ccc(OCCSc3ccc(C(F)(F)F)cn3)cc2)c(C)[nH]1 | 2.89% | 5.13% | 2.2%
6 | Cc1ccc2c(=O)cc(CCc3cccc(F)c3F)n(CC(=O)N(Cc3ccc(-c4ccc(C(F)(F)F)cc4)cc3)C3CCN(C)CC3)c2n1 | 2% | 0.92% | 1.01%
7 | CN(CCCNCc1cccc2ccccc12)CCCNCc1cccc2ccccc12 | 1.31% | 0.53% | 1.98%
8 | CCCCOc1ccccc1C(=O)NCc1csc(-c2ccccc2)n1 | -0.31% | 1.14% | 0.41%
9 | COc1ccc2nccc([C@@H](O)CN3CCC(NCc4cc5c(F)ccc(F)c5[nH]4)CC3)c2c1 | 21.9% | 29.8% | 2.77%
10 | c1ccc2[nH]c(-c3ccc(-c4ccc(CN5CCN(CCN6CCOCC6)CC5)cc4)cc3)nc2c1 | 11.2% | 12.4% | 4.36%
11 | COc1ccc(CN(C)C(=O)CCNS(=O)(=O)c2ccc3c(c2)OCCCO3)cc1F | 5.25% | 6.84% | 7.12%
12 | COc1cc(CCOc2c(C)nc(N)nc2N)cc(OC)c1OC | -0.69% | 0.7% | -0.41%
13 | CCC1(c2ccccc2)N=C(N)N(CCCc2ccccc2)C1=O (centres undefined) | 2.53% | 1.89% | 0.85%
14 | N=C(N)Nc1nc(-c2ccc(NCc3ccc(CNc4cccc(-c5csc(NC(=N)N)n5)c4)cc3)cc2)cs1 | 0.36% | 1.69% | 1.12%
15 | CCN(CCS(C)(=O)=O)Cc1ccc(-c2ccc3ncnc(Nc4ccc(OCc5cccc(F)c5)c(Cl)c4)c3c2)o1 | 2.48% | 0.54% | -0.09%
16 | COCC(C)n1c(SCC(=O)Nc2cc(C(F)(F)F)ccc2Cl)nc2ccccc2c1=O (centres undefined) | 6.25% | 4.88% | 2.72%
17 | Fc1ccc(C2N=C(SCCSC3=NC(c4ccc(F)cc4)C(c4ccc(F)cc4)N3)NC2c2ccc(F)cc2)cc1 (centres undefined) | 1.34% | 3.1% | 3.33%

Row | SMILES | inhibition [1] | inhibition [2] | inhibition [3]
18 | CC[C@H](N/C(=N\c1ccc(-c2ccccc2)cc1)Nc1ccc(C#N)cc1O)c1ccccc1 | 4.55% | 3.4% | 2.55%
19 | COc1ccc(CNC2CCN(C)CC2)cc1-c1ccc(OC)c(S(=O)(=O)NCc2ccccc2)c1 | 1.01% | 1.62% | 0.01%
20 | Cc1nc(C)c(-c2ccc(-c3ccc(F)cc3)cc2)c(O)c1Cl | 1.77% | 2.48% | 0.55%
21 | FC(F)(F)c1cccc(CCNc2nccc(NCc3ccc(Cl)cc3Cl)n2)c1 | 9.74% | 6.08% | 1.55%
22 | CC(C)(C)Nc1nc(Nc2cccc([N+](=O)[O-])c2)nc(-n2ccnc2)n1 | 1.91% | 1.9% | -1.47%
23 | Cc1cccc2nc(-c3ccc(-c4cccc(CN5CCCC5CN)c4)cc3)[nH]c12 (centres undefined) | 1.08% | 1.46% | 1.07%
24 | COc1ccc2nc(C)cc(Nc3ccc(Oc4ccc(Cl)c5ccccc45)c(Cl)c3)c2c1 | 12.8% | 10.2% | 5.43%
25 | O=S1(=O)NC2(CCN(CCc3ccc(Cl)cc3)CC2)Nc2cc(F)cc(F)c21 | 7.66% | 8.79% | 7.55%
26 | CCCC(=O)NC(c1ccc(C(C)C)cc1)c1ccc2cccnc2c1O (centres undefined) | 2.04% | 3.11% | 0.65%
27 | Cc1nn(-c2cccc(Cl)c2)c2c1C(C(=O)c1ccc3c(c1)OCO3)CC(=O)N2 (centres undefined) | -2.6% | -0.95% | -2.87%
28 | CC1c2cccc(O)c2CCN1CCc1ccc(Cl)c(Cl)c1 (centres undefined) | 12.5% | 7.34% | 5.5%
29 | CNCCNCc1ccc(-c2ccc(-c3nc4cc(F)ccc4[nH]3)cc2)cc1 | 0.55% | 0.64% | 0.13%
30 | CC(=O)Nc1cccc(C(=O)Nc2ccc(-c3cccc(-c4nc5cc(F)ccc5[nH]4)c3)cc2)c1 | 4.65% | 4.15% | 5.47%
31 | OC[C@H]1CCCN1CC#Cc1cc2c(Nc3ccc(OCc4cccc(F)c4)c(Cl)c3)ncnc2s1 | 3.54% | 3.56% | 2.65%
32 | COc1cc(F)c2ncc(C#N)c(CCN3CCC(NCc4ccc5c(c4)OCCO5)CC3)c2c1 | 91.3% | 95.1% | 93.9%
33 | Fc1ccc2[nH]c(-c3cccc(-c4cccc(CNCCc5ccncc5)c4)c3)nc2c1 | 11.1% | 10.6% | 12.9%

— ChEMBL document CHEMBL3433997, “St. Jude Leishmania screening dataset” (2016)
